# Records with an inconclusive call do not appear. Entries that show only a call come without a potency. Active and inactive are the calls of the source. Calls follow the shape of the dose curve; as a rule, active = well fitted cell-killing curve with a large enough effect in the repeat runs; inconclusive = weak or mixed curves, or effect the other way; inactive = no such curve, though single readings can be large or run the other way.
# Experiment: qHTS assay to identify small molecule antagonists of the sonic hedgehog signaling (Shh) pathway - cell viability counter screen (AID 1259367); also: nearly all actives have a fitted effect of over 55% in size
# Details: NIH/3T3 Gli1-Luc viability, CellTiter-Fluor, 24 h; series mostly up to 92.4 µM
# Procedure, shortened: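 Tox21 library chemicals were tested on a Gli1-Luc NIH/3T3 clone (2,000 cells/well) stimulated by conditioned medium; viability was quantified as fluorescence from CellTiter-Fluor reagent added at 23 hr.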
row,SMILES,Potency
1,O=S(=O)(O)OOS(=O)(=O)O,inactive
2,Cc1ccc(N)cc1,inactive
3,CC[N+](=O)[O-],inactive
4,CN1C(=O)CCS(=O)(=O)C1c1ccc(Cl)cc1 (stereo not given),inactive
5,C=CC(=O)OCC(CC)CCCC (stereo not given),inactive
